Reference: PubChem BioAssay
Activity calls are given as the source filed them.

Key:
[1] = tested on: Plasmodium falciparum Sir2 (PF13_0152, Sir2A); assay: Plasmodium falciparum Sir2A binding compounds – biochemical, small-molecule microarray, 635 nm fluorescence, primary screen (AID 1098); conditions: fluorescence 635 nm, higher = more signal;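 also: score merges spot fluorescence intensity with its signal-to-noise ratio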
[2] = probe aDKK1 binding to arrayed compounds – biochemical, biotinylated probe, 635/667 nm fluorescence, primary screen (AID 1099); conditions: small-molecule microarray, higher = more signal;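 also: score merges 667nm spot fluorescence with signal to noise across triplicate slides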
[3] = probe aCHRDL2 binding to arrayed compounds – biochemical, biotinylated probe, 635/667 nm fluorescence, primary screen (AID 1100); conditions: small-molecule microarray, higher = more signal
[4] = change in splice reporter luminescence, either direction, cell-based, HEK293, spliceosome inhibition project, primary screen (AID 1101); conditions: HEK293 splicing luciferase reporter, 24 h, higher = more signal, called active from +8 up or from −8 down;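 also: HEK293 cells carrying a splicing-competent luciferase reporter gene; test concentration not given here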
[5] = biological target: Fibroblast growth factor 10 (Homo sapiens) (UniProt O15520); assay: compounds binding fibroblast growth factor 10 – biochemical, small-molecule microarray, 635 nm fluorescence, primary screen (AID 1102); conditions: FGF10 binding, fluorescence 635 nm, higher = more signal
[6] = tested on: glycogen synthase kinase-3 (GSK3A per assay name; protocol says GSK3B); assay: compounds binding glycogen synthase kinase-3 – biochemical, small-molecule microarray, 635 nm fluorescence, GSK3A, primary screen (AID 1103); conditions: fluorescence 635 nm, higher = more signal; also: the record names both GSK3A and GSK3B
[7] = biological target: Epidermal growth factor receptor (Homo sapiens) (UniProt P00533); assay: compounds binding epidermal growth factor receptor – biochemical, small-molecule microarray, 635 nm fluorescence, primary screen (AID 1104); conditions: EGFR binding, higher = more signal;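 also: score merges 667 nm emission intensity with spot signal to noise over triplicate slides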
[8] = biological target: Follistatin-related protein 3 (Homo sapiens) (UniProt O95633); assay: compounds binding follistatin-related protein 3 – biochemical, small-molecule microarray, 635 nm fluorescence, primary screen (AID 1105); conditions: FSTL3 binding, higher = more signal;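 also: score merges emission near 667 nm and signal to noise per printed spot across three slides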
[9] = biological target: Dickkopf-related protein 1 (Homo sapiens) (UniProt O94907); assay: small molecules binding DKK1 protein – biochemical, small-molecule microarray, 635 nm fluorescence scan, primary screen (AID 1106); conditions: higher = more signal;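 also: score merges emission near 667 nm with signal to noise over three replicate slides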
[10] = tested on: Inhibin beta A chain (activin A); assay: small molecules binding activin A – biochemical, small-molecule microarray, 635 nm fluorescence scan, primary screen (AID 1107); conditions: INHBA, higher = more signal;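 also: mouse activin A protein probed at 4.33 µg/mL on printed slides; score merges bound-protein fluorescence near 667 nm with spot signal-to-noise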
[11] = tested on: Human papillomavirus type 1a protein E7 (residues 44-93); assay: small molecules binding HPV E7 44-93 – biochemical, small-molecule microarray, residues 44-93, 635 nm fluorescence, primary screen (AID 1108); conditions: fluorescence 635 nm, higher = more signal;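 also: E7 fragment applied at 1 µg/mL in TBST for 1 h at 4 C; score combines spot fluorescence with its signal to noise ratio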
[12] = hepatitis C replication reporter changes, two-sided – Huh7 cells, luciferase reporter, HCV replication inhibitor project, primary screen (AID 1109); conditions: Huh7 HCV replicon luciferase reporter, 48 h; higher = more signal;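 also: huh7 hepatoma cells harbouring a luciferase neomycin HCV replicon reporter; luciferase luminescence as measure of HCV replicon replication; test concentration not given here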
[13] = biological target: Left-right determination factor 2 (Homo sapiens) (UniProt O00292); assay: small molecules binding LEFTY2 protein – biochemical, small-molecule microarray, 635 nm fluorescence scan, primary screen (AID 1110); conditions: higher = more signal
[14] = biological target: Calmodulin-1 (Homo sapiens) (UniProt P0DP23); assay: small molecules binding calmodulin-1 with EGTA – biochemical, small-molecule microarray, Cy5-labelled CALM1, profiling panel (AID 1111); conditions: Cy5-CALM1 binding fluorescence, higher = more signal;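 also: labelled calmodulin applied in Tris saline Tween buffer holding calcium plus EGTA and DTT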
[15] = biological target: Calmodulin-1 (Homo sapiens) (UniProt P0DP23); assay: small molecules binding Ca-loaded calmodulin-1 – biochemical, small-molecule microarray, Cy5-labelled CALM1, plus calcium, artefact control for SMM control-protein annotation, profiling panel (AID 1112); conditions: Cy5-CALM1 binding fluorescence, higher = more signal;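 also: score merges spot fluorescence with signal to noise from triplicate slides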
[16] = probe aWnt5a binding to arrayed compounds – biochemical, biotinylated probe, 635/667 nm fluorescence, primary screen (AID 1113); conditions: small-molecule microarray, higher = more signal;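 also: score merges 667 nm fluorescence intensity with signal-to-noise per printed feature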
[17] = probe aShh binding to arrayed compounds – biochemical, biotinylated probe, 635/667 nm fluorescence, primary screen (AID 1114); conditions: small-molecule microarray, higher = more signal;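 also: probe is biotin-labelled aShh protein from a stem cell growth factor screen; measures binding of labelled protein to compounds printed on the slide; score merges feature fluorescence at 667 nm with signal-to-noise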
[18] = probe aNog binding to arrayed compounds – biochemical, biotinylated probe, 635/667 nm fluorescence, primary screen (AID 1115); conditions: small-molecule microarray, higher = more signal;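 also: probe is biotinylated aNog protein used at 0.15 µg/mL for 1 h at 4 C; z-score combines 667 nm fluorescence of each spot with its signal to noise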
[19] = biological target: Torsin-1A-interacting protein 1 (Homo sapiens) (UniProt Q5JTV8); assay: compound microarray binding of lysate hLAP1 – cell lysate, small-molecule microarray, COS7 lysate, 635/667 nm fluorescence, primary screen (AID 1116); conditions: 635 nm fluorescence, higher = more signal
[20] = biological target: Alpha-bungarotoxin (Bungarus multicinctus) (UniProt P60615); assay: compounds binding labelled alpha-BTX control protein – biochemical, small-molecule microarray, Alexa647 label, 635/667 nm fluorescence, artefact control for SMM control protein annotation, profiling panel (AID 1117); conditions: alpha-BTX-A647 binding fluorescence, higher = more signal
Sequence of Alpha-bungarotoxin (Bungarus multicinctus) (P60615 whole entry, looked up): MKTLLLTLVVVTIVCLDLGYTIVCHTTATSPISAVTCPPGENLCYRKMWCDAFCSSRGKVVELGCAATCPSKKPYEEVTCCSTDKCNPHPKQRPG

Sequence of Dickkopf-related protein 1 (Homo sapiens) (O94907 whole entry, looked up): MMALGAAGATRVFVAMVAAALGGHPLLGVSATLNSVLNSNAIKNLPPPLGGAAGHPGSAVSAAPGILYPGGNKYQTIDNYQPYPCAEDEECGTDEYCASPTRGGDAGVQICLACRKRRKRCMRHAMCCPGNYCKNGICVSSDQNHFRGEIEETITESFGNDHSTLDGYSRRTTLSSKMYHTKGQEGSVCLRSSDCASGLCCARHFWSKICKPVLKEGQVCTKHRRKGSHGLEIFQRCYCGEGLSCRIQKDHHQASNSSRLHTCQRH
Sequence of Torsin-1A-interacting protein 1 (Homo sapiens) (Q5JTV8 whole entry, looked up): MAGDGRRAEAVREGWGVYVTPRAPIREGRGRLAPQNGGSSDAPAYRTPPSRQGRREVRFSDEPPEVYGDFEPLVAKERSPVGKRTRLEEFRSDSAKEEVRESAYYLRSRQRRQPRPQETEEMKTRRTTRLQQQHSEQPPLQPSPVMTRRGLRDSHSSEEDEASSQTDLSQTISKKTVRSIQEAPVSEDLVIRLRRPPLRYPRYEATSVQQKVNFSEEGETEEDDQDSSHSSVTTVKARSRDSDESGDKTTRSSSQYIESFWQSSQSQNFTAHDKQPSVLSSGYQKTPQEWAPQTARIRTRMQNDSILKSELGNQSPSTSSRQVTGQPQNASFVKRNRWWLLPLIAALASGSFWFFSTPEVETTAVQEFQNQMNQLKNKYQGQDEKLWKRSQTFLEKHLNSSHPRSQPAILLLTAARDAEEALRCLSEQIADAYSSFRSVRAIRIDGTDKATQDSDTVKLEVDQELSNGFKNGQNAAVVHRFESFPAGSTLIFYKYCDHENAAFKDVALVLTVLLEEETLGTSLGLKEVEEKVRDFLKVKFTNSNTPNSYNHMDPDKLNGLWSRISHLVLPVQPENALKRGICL
Sequence of Left-right determination factor 2 (Homo sapiens) (O00292 whole entry, looked up): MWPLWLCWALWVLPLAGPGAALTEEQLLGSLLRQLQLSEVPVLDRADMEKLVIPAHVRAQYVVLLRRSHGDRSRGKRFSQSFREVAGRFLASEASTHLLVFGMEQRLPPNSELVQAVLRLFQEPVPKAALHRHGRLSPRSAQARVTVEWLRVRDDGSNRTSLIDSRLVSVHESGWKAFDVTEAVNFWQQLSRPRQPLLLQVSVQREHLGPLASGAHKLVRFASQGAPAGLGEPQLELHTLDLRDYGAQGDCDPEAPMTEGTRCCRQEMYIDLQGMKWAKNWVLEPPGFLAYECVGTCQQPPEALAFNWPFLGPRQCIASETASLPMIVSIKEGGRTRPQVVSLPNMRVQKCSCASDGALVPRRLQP
Sequence of Epidermal growth factor receptor (Homo sapiens) (P00533 whole entry, looked up): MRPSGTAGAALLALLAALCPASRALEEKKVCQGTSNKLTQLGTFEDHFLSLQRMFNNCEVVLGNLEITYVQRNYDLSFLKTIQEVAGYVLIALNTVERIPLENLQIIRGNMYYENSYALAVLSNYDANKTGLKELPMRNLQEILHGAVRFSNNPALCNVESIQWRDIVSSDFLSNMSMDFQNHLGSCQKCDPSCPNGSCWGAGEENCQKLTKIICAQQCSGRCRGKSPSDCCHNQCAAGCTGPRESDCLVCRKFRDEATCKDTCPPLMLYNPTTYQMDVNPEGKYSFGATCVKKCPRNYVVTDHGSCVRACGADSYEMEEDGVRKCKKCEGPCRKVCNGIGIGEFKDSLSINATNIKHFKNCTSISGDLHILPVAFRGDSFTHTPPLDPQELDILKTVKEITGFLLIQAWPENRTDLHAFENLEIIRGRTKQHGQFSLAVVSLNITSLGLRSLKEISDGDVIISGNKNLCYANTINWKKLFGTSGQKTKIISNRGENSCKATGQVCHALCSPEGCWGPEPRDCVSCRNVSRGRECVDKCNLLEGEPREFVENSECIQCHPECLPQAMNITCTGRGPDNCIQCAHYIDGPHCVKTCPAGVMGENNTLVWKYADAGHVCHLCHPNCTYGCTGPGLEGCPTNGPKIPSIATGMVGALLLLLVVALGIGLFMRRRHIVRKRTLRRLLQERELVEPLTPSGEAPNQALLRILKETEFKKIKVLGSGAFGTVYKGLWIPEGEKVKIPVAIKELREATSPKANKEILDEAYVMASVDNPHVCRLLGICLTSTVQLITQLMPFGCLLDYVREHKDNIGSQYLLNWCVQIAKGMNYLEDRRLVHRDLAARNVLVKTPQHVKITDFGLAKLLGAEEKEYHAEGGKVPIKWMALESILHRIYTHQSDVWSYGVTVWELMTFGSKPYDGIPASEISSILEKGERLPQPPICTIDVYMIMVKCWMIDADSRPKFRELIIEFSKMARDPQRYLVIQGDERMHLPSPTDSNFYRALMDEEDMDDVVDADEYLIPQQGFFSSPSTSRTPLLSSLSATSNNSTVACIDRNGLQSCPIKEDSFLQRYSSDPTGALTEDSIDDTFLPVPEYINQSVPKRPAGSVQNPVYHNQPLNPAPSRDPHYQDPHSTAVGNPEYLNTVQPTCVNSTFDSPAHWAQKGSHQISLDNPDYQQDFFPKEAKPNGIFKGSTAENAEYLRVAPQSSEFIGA
Sequence of Fibroblast growth factor 10 (Homo sapiens) (O15520 whole entry, looked up): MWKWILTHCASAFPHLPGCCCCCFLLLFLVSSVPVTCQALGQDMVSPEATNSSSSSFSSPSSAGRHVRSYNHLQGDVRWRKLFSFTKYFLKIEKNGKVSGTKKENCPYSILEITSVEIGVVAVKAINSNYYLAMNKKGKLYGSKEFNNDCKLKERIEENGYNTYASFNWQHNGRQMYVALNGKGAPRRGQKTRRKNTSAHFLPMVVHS
Sequence of Follistatin-related protein 3 (Homo sapiens) (O95633 whole entry, looked up): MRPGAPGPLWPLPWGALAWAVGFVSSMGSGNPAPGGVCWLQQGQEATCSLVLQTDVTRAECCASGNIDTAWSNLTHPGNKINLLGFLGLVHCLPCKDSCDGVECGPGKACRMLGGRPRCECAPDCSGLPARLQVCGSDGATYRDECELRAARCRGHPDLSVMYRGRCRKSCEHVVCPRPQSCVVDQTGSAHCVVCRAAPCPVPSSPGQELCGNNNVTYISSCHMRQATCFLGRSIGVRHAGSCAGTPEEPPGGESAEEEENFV

SMILES | composite z-score [1] | composite z-score [2] | composite z-score [3] | z-score [4] | composite z-score [5] | composite z-score [6] | composite z-score [7] | composite z-score [8] | composite z-score [9] | composite z-score [10] | composite z-score [11] | z-score [12] | composite z-score [13] | composite z-score [14] | composite z-score [15] | composite z-score [16] | composite z-score [17] | composite z-score [18] | composite z-score [19] | composite z-score [20]
CC(C)OC(=O)CC(=O)CC(O)c1cccc(C#N)c1 (stereo not given) | 0.431 | 0.662 | 1.04 | -1.69 (inactive) | 0.632 | 0.646 | 0.23 | 0.74 | -0.618 | 0.964 | 1.32 | -0.664 | -0.0472 | 0.552 | 0.252 | -0.0944 | -0.16 | -0.0956 | 1.39 | 0.684
CCOC(=O)C1=CC[C@@H](c2ccccc2)N(S(=O)(=O)c2ccc(C)cc2)C1 | 0.243 | 0.617 | 0.931 | 0.259 (inactive) | -0.0077 | 0.121 | 0.0223 | 0.36 | 0.107 | 1.29 | 0.493 | -2.23 | -0.0161 | -0.11 | -0.374 | -0.0459 | 0.485 | 0.005 | 0.127 | 0.329
CC(C)(C)OC(=O)CC[C@]1(C(=O)NCCN2CCOCC2)N=C(c2ccc(OCCCO)cc2)O[C@H]1c1ccccc1N=[N+]=[N-] | 1.63 | 0.99 | 1.12 | -1.03 (inactive) | 0.177 | 1.17 | 0.303 | 0.361 | -0.235 | 1.24 | 0.775 | 1.08 | 0.245 | 1.3 | 0.374 | 0.0229 | 0.0214 | 1.73 | 1.7 | 1.04
CC(C)CNC(=O)[C@@]1(c2ccc([N+](=O)[O-])cc2)CC(=O)N(C2CCCCC2)[C@@H]1c1ccc(CO)cc1I | 1.67 | 0.349 | 0.641 | -0.721 (inactive) | 0.489 | -0.198 | -0.519 | -0.16 | -0.477 | 0.138 | 1.11 | -2.3 | -0.609 | 0.779 | 0.379 | -0.0417 | -0.16 | -0.279 | 0.341 | 0.817
O=C1O[C@@H](c2ccccc2)[C@@H](c2ccccc2)N2[C@@H](c3ccccc3OCCO)[C@]3(C(=O)Nc4ccc(C#CCCO)cc43)[C@@H](C(=O)Nc3nc4ccccc4s3)[C@H]12 | 0.757 | 0.74 | 0.862 | -0.0337 (inactive) | 0.828 | 1.28 | 0.528 | 1.35 | 0.76 | 0.406 | -0.503 | -2.12 | 1.02 | 1.7 | 0.64 | -0.0572 | -0.289 | -0.523 | 0.326 | 1.82
CC(=O)n1cc(C(O)C2C=CC3C(=O)N(c4ccccc4)C(=O)C3N2Nc2ccccc2)c2ccccc21 (stereo not given) | 0.454 | 1.81 | 1.52 | -1.22 (inactive) | 0.833 | -0.669 | 0.444 | 1.19 | 0.325 | 1.93 | -0.175 | -1.95 | -0.183 | 0.735 | 0.671 | 0.13 | 1.21 | 0.974 | 1.09 | 1.41
CN(C)CCCCNC(=O)[C@H]1C[C@H]2C(=O)N[C@@H](CCCCN(C)C)C(=O)N2[C@H]1c1cccc(OCCO)c1 | 1.12 | -0.199 | -0.434 | -0.404 (inactive) | 1.21 | 1.29 | 0.514 | 1.11 | 0.418 | 0.0714 | 1.41 | 0.057 | 1.17 | 0.477 | -0.167 | -0.036 | -0.203 | 0.0721 | 0.752 | 0.701
